# About 4,800 (1.3%) of roughly 370,000 compounds were called active. The entries come from a sample that favours actives as a whole. Unmarked numbers belong to inactive results.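 The calls were made as follows: active = inhibition above about 21% made by adding two undisclosed values (limit read from the data); inactive = the rest.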
# Target: Protein arginine N-methyltransferase 1 (Homo sapiens) (UniProt Q99873)
# Assay: PRMT1 methyltransferase inhibitors, primary screen, biochemical, fluorescence polarization (AID 652257)
# Conditions: recombinant PRMT1, activity-based probe fluorescence polarization; at 2.79 µM; hits give high values
# Chain of Protein arginine N-methyltransferase 1 (Homo sapiens) (Q99873 whole entry, looked up): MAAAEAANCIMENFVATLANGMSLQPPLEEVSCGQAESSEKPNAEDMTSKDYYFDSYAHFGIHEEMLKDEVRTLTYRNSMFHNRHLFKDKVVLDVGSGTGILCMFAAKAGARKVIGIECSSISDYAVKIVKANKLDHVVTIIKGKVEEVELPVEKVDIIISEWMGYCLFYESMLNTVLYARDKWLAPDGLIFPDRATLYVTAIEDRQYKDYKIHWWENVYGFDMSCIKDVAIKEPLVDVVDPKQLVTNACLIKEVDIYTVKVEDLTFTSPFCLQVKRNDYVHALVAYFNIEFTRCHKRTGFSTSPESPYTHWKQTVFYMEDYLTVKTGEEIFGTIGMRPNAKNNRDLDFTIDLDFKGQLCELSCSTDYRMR
row,Compound,inhibition
1,O=C(CSc1nnc(-c2cccc(Cl)c2)n1Cc1ccco1)Nc1ccc(OCc2ccccc2)cc1,-2.9%
2,CCOC(=O)Nc1ccc(S(=O)(=O)N(C)C(C)C)cc1,1.03%
3,COc1cc(/C=C/C(=O)n2cnc3ccccc32)cc(OC)c1OC,5.15%
4,COc1ccc(CCN2CNc3c(c(=O)n(C)c(=O)n3C)C2)cc1OC,5.09%
5,O=C(COc1ccccc1O)NC1CCCC1,3.06%
6,COc1ccc(NC(=O)CSc2nnc(Cc3ccccc3)c(=O)n2N)cc1,31.4% (active)
7,CCC(=O)OCCCN1C(=O)CCC12CCC(c1ccccc1)CC2 (centres undefined),0.61%
8,COc1cccc(N2CCN(C3CC(=O)N(c4ccc(Cl)cc4)C3=O)CC2)c1 (centres undefined),17%
9,CN1C[C@]2(C=C3CCCCC3n3c(=O)n(-c4ccccc4)c(=O)n32)N=C1NC(=O)c1ccccc1 (some centres undefined),1.11%
10,COc1ccccc1/C=C/C=N/n1c(-c2ccc(Cl)cc2Cl)n[nH]c1=S,21.3% (active)
11,CC1CN(/C=C/C(=O)C(F)(F)F)CC(C)O1 (centres undefined),-0.81%
12,COc1ccc(CN2C(=O)N3Cc4cc(OC)ccc4C3CS2(=O)=O)cc1 (centres undefined),3.9%
13,O=C(O)/C=C/C(=O)NNc1ccc([N+](=O)[O-])cc1,59% (active)
14,O=C(CN1CCC(NC(=O)NCc2ccccc2)CC1)Nc1ccc2c(c1)OCCO2,2.96%
15,O=C(Nc1cccc(Cl)c1)OC1CC2CC1[C@H]1CCCCN1[C@H]2Cc1ccccc1 (some centres undefined),1.47%
16,CSc1ncnc2c1ncn2CC(=O)C1CCC2C3CCC4=CC(=O)CCC4(C)C3CCC12C (centres undefined),0.25%
17,CNC(=O)NC(=O)CSc1nnc(-c2ccc(F)cc2)n1CC1CCCO1 (centres undefined),2.71%
18,COc1ccc(CCNC(=O)CSc2nc3c([nH]2)c(=O)n(C)c(=O)n3C)cc1,1.93%
19,Cc1nc(SCC(=O)NC2CCCC2)[nH]c(=O)c1C,1.36%
20,COc1ccc(N/N=C2/CCCCC2=O)cc1,32.7% (active)
21,Cc1ccc(SC(C)C(=O)NCc2ccc(F)cc2)cc1 (centres undefined),-5.15%
22,COC(CNC(=O)[C@H](Cc1ccccc1)NC1(C(=O)NC2CCCCC2)CCCCC1)OC,-5.82%
23,COc1ccc(N2C(=O)CC(Sc3n[nH]c(-c4ccc(C)cc4)n3)C2=O)cc1 (centres undefined),66% (active)
24,CC1=C(C(=O)N(C)C)CC(CC(=O)NCCN2CCOCC2)C(=O)N1Cc1ccccc1 (centres undefined),-1.74%

# Source: PubChem BioAssay AID652257 (The Scripps Research Institute Molecular Screening Center, 2013)
